Reference: the supplement of paper PMC11732987, “Enantioselective OTUD7B fragment discovery through chemoproteomics screening and high-throughput optimisation” (Communications Chemistry, 2025)

Key:
Test in all cases: log2 ratio of Biotin-Ahx-Ub-VS probe labelling (fragment/DMSO); higher = less target engagement (more negative = stronger competition), active = hit call of the paper (q ≤ 0.05, log2 ratio ≤ -1)
Details in all cases: compound concentration: 200 uM; treatment time: 3 h
USP19 = biological target: T1, USP19 (UniProt O94966)
T1 sequence (whole entry): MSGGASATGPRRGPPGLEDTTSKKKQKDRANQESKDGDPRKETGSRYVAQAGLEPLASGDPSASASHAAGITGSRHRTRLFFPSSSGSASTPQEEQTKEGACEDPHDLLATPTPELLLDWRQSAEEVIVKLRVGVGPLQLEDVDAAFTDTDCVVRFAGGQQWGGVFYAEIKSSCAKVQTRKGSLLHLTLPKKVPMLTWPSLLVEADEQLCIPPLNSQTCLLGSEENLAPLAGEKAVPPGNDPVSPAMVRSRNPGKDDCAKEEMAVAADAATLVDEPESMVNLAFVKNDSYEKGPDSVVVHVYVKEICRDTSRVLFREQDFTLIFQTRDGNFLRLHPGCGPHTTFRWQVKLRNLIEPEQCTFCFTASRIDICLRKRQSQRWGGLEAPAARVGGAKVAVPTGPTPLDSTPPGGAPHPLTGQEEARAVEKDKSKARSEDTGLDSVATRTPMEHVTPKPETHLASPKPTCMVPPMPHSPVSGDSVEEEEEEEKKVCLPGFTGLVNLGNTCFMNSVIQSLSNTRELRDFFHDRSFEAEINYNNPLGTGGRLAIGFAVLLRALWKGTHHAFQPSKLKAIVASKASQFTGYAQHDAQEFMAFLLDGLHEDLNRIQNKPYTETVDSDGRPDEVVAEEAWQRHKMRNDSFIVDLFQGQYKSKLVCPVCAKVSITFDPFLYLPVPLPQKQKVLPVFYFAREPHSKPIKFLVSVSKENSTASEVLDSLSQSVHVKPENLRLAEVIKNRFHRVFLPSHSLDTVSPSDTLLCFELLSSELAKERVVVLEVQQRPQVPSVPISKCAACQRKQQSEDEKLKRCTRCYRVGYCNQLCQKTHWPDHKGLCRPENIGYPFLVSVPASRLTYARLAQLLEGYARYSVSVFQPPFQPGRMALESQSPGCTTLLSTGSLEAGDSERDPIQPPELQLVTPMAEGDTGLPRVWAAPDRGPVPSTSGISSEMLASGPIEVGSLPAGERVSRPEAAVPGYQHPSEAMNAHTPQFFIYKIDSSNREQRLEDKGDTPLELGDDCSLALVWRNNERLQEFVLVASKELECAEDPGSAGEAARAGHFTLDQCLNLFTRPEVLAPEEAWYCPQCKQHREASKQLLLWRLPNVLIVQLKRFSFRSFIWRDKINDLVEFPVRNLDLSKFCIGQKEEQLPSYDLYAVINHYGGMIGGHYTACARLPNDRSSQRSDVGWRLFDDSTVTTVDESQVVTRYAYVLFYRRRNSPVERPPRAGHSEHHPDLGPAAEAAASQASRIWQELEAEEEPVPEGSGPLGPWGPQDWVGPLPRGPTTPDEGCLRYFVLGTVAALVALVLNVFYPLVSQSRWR
How it was run: (§1)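 Each value is an average log2 ratio of fragment to vehicle, tested by unpaired t-test. The underlying Spectronaut label-free quantities were global-median-normalised, and only proteins with ≥2 unique peptides were included. Triplicate HEK293T lysate samples (495 µg) were exposed to fragment at 200 µM or vehicle for 3 h, then to Biotin-Ahx-Ub-VS at 0.5 µM final for 1 h, before NeutrAvidin enrichment of labelled DUBs, LysC and trypsin digestion, and diaPASEF LC-MS/MS.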

USP24 = USP24 (UniProt Q9UPU5)
How it was run: as §1

USP25 = biological target: T2, USP25 (UniProt Q9UHP3)
T2 sequence (whole entry): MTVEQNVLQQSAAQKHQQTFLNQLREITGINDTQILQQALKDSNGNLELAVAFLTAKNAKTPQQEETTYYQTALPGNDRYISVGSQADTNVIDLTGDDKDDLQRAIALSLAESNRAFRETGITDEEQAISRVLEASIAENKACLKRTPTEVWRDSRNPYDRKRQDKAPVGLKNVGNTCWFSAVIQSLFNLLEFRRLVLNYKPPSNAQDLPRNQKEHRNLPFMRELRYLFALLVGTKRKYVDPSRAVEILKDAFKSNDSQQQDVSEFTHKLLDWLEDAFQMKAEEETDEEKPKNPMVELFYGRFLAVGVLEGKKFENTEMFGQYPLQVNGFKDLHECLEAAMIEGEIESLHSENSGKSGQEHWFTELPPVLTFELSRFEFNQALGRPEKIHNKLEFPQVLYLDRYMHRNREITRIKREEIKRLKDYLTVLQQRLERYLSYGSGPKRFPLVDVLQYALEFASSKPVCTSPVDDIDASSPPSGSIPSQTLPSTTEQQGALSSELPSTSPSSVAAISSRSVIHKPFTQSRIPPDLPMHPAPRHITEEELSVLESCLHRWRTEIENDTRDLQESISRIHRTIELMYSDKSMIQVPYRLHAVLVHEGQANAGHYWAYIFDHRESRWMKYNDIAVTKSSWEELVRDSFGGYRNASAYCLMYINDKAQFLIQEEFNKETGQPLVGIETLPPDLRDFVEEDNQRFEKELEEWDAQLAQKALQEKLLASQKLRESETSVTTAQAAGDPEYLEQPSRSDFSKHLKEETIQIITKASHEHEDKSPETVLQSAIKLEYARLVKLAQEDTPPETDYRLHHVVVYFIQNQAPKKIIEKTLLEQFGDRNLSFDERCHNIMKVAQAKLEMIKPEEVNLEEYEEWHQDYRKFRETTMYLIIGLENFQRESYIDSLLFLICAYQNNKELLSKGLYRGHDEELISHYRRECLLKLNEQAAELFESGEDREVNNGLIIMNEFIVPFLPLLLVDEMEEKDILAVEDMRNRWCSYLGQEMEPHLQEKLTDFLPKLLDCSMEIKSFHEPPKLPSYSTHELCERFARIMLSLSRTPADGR
How it was run: as §1

USP28 = biological target: T3, USP28 (UniProt Q96RU2)
T3 sequence (whole entry): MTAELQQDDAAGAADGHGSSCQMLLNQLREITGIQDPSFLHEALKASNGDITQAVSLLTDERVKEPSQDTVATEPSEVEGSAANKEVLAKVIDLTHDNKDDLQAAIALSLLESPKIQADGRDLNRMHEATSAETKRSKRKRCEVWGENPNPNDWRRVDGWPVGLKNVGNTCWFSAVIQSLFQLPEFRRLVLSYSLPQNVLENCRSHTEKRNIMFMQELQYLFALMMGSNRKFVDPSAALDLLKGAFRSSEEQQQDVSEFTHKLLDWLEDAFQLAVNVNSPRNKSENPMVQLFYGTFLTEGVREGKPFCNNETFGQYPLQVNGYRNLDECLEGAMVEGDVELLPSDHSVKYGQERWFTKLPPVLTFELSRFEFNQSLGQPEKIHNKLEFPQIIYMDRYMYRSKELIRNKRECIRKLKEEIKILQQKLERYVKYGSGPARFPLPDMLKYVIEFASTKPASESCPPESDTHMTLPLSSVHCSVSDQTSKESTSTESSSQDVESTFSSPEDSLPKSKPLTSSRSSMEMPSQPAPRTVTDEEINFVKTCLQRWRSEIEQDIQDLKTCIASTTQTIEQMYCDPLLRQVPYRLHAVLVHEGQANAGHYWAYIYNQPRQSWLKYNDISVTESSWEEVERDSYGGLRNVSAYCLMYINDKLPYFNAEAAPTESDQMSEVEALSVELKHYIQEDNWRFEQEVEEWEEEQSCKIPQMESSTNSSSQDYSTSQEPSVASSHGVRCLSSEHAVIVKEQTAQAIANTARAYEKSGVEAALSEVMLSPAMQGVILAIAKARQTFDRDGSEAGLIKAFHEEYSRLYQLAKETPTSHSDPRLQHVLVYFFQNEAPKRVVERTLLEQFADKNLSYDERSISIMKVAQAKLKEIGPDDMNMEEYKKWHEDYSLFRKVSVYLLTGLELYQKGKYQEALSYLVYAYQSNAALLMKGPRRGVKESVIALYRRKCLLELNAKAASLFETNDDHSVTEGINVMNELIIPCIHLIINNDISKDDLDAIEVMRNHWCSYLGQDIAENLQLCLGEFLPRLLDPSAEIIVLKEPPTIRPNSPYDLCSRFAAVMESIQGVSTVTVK
How it was run: as §1

Measured: log2 ratio of Biotin-Ahx-Ub-VS probe labelling

USP24, sequence (Q9UPU5 whole entry): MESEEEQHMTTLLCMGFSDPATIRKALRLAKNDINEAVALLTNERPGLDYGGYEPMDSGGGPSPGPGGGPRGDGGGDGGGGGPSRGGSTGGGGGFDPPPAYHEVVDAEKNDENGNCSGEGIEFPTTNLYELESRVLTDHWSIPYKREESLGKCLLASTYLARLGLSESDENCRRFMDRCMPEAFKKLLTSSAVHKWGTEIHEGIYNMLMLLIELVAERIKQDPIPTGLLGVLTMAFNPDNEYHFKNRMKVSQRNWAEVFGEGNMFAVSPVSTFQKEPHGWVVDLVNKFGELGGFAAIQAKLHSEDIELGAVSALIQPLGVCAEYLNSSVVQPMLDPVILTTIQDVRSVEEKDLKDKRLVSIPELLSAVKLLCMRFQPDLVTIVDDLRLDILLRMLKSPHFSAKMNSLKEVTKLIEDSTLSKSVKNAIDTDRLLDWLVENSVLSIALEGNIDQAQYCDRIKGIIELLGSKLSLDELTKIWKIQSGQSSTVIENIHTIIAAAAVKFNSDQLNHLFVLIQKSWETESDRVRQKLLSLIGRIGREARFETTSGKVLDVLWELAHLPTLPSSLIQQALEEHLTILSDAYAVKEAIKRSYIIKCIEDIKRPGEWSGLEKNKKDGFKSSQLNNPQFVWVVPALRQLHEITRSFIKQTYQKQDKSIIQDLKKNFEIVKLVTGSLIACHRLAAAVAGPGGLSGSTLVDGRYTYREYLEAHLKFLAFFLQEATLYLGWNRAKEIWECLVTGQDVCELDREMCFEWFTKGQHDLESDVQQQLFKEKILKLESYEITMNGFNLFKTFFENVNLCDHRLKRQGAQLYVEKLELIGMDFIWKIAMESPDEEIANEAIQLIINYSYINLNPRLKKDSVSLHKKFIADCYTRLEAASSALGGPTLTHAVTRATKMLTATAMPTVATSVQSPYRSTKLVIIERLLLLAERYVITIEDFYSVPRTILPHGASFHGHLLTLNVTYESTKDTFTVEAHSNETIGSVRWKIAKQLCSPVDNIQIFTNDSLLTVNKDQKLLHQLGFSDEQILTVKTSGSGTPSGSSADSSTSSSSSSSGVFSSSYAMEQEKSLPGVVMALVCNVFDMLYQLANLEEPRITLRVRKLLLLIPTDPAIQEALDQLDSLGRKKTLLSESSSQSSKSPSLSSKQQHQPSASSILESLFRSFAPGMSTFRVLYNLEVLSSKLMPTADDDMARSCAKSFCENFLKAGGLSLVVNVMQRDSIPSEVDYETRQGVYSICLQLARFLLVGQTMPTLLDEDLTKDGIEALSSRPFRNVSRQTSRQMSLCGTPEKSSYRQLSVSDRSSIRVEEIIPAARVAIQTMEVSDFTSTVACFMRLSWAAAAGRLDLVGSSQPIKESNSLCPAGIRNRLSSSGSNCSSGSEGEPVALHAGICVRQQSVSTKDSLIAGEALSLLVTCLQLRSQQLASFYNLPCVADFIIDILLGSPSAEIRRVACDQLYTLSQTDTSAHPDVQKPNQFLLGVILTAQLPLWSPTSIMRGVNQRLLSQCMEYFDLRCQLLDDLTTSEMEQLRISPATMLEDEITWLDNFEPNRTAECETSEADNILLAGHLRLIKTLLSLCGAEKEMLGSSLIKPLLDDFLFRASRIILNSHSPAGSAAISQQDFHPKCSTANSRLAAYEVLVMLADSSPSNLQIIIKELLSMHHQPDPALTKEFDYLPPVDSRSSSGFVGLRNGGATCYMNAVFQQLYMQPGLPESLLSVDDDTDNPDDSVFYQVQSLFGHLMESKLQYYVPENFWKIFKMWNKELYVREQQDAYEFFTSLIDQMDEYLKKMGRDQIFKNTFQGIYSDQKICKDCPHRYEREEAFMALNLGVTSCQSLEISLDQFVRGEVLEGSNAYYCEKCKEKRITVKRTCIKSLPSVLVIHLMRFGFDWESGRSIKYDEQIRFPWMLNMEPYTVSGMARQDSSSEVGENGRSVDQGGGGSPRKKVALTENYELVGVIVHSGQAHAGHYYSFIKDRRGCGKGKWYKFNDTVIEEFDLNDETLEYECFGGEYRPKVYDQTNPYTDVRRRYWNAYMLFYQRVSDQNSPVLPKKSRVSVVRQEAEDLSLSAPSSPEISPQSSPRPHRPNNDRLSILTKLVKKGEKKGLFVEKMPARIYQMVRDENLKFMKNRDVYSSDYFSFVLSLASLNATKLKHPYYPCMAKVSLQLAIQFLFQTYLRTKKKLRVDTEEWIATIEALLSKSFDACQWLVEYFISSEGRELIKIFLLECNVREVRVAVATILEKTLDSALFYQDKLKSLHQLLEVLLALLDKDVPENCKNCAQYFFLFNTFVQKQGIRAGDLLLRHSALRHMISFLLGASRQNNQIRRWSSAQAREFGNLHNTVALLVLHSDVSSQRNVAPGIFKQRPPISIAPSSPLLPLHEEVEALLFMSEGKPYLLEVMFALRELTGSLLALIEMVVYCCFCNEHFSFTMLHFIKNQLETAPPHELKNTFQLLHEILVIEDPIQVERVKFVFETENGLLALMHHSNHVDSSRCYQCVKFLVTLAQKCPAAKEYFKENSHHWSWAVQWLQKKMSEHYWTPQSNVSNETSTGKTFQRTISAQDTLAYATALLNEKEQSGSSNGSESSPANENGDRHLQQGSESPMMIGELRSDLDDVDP

Cc1c(NC(=O)CCl)c(=O)n(-c2ccccc2)n1C
inactive: USP19 -0.181 | USP24 -0.125 | USP25 -0.16 | USP28 -0.182
